Assay outcomes deposited in PubChem by several laboratories.
BJeLR lethal – kills HRASV12-expressing BJeLR cells; BJeLR (HRASV12) viability, CellTiter-Glo ATP luminescence, 48 h; inhibition, % (no concentration beside the values); 300,000 compounds, 0.17% hits; in the data active = inhibition above about 50%
ugtP null kill – kills S. aureus RN4220 lacking UgtP; growth inhibition, % (no concentration beside the values); S. aureus RN4220 ugtP deletion, OD600 growth, 16 h; 330,000 compounds, 0.54% hits; AID 1259309; in the data active = growth inhibition above about 68%
PrPC TRFRET – reduces human prion protein on the cell surface | P04156 | cell surface PrPC, TR-FRET read-out | inhibition, % at 13.8 µM | 370,000 compounds, 0.43% hits | AID 720596; in the data active = inhibition above about 24%
VHR inh abs – DUSP3 (human) phosphatase inhibition; P51452; recombinant VHR phosphatase, pNPP absorbance; inhibition, % at 13.3 µM; 290,000 compounds, 0.52% hits; AID 1654; in the data active = inhibition above about 50%
Target sequence (P51452 whole entry, looked up): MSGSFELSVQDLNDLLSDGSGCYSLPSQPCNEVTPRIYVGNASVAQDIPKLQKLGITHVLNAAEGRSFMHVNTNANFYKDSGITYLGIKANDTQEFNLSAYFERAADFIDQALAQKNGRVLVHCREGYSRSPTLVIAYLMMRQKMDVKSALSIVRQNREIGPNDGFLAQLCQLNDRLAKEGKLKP
3CLpro inhibitor – SARS-CoV 3CLpro protease inhibition; inhibition, % at 6 µM; P0C6X7; recombinant SARS-CoV 3CLpro, quenched FRET peptide cleavage; 290,000 compounds, 0.14% hits; in the data active = inhibition above about 12%
RN4220 kill – kills Staphylococcus aureus RN4220; S. aureus RN4220 growth, OD600, 16 h; inhibition, % (test concentration not listed); 330,000 compounds, 0.33% hits; in the data active = inhibition above about 85%
A number is an active result; . = inactive; / = not tested or not shown. Sampled rows, rich in hits. Any-hit rate of the full collection: about 1.4%.

SMILES	BJeLR lethal	ugtP null kill	PrPC TRFRET	VHR inh abs	3CLpro inhibitor	RN4220 kill
Cn1c(/C=C/c2ccc([N+](=O)[O-])o2)nc2ccccc2c1=O	82	97	/	.	.	99
O=C(c1ccc(F)c(F)c1)N1CCC2(CC1)NCCc1[nH]cnc12	.	.	.	.	.	.
CNCC(CC1CCCCC1)NCC(Cc1ccccc1)NCCC12CC3CC(CC(C3)C1)C2 (centres undefined)	/	100.7	/	/	/	100.4
Cc1ccc2c(c1)NC(=O)[C@@]1(C)C(c3ccccc3)C3COc4ccccc4C3N1C2=O (some centres undefined)	/	.	/	/	/	.
CCCCC1CNC(=O)C(=O)N1CC(C)(C)C (centres undefined)	/	.	/	/	/	.
S=c1[nH]ncn2c1cc1oc3ccccc3c12	.	.	97	.	.	.
CCC1=C(OC(=O)N(CC)CC)N2C(=O)OC(=NCC3CC3)[C@]2(C)C2C1=CCC1C(=O)NC(=O)C12 (some centres undefined)	/	.	/	/	/	.
CC(=O)N1CCCc2cc(S(=O)(=O)N3CCCC(C(=O)Nc4cccc(C)c4)C3)ccc21 (centres undefined)	.	.	.	54	.	.
COc1cc(SC)ccc1C(=O)NCCOc1ccc(Cl)cc1	.	.	.	.	.	.
O=C(Nc1cccc(Cl)c1)c1cccc(Oc2ccc([N+](=O)[O-])cc2Cl)c1	.	.	.	.	.	.
COc1cccc(Nc2nc(-c3ccccc3)nc3ccccc23)c1	.	91	.	/	.	.
Cc1c(C(=O)NCC2COc3ccccc3O2)oc2ccc(S(=O)(=O)N(C)C3CCCCC3)cc12 (centres undefined)	.	.	.	52.3	.	.
NC1CCN(c2nc3c(cc2F)c(=O)c(C(=O)O)cn3-c2ccc(F)cc2F)C1 (centres undefined)	.	99.2	.	/	/	99.8
Cn1c(S(=O)(=O)c2ccc([N+](=O)[O-])cc2)nc(Br)c1Br	.	95	.	.	.	98
O=C(O)C1=CC(C2CCCCC2)CC(OCc2ccc(CO)cc2)O1 (centres undefined)	/	.	/	/	/	.
Oc1c(Cl)cc(Cl)c2cccnc12	.	.	.	.	.	.
CSC1=NC(C(Cl)(Cl)Cl)N=C(c2ccc(C)cc2)N1 (centres undefined)	56	.	.	.	.	.
C#CCOCCOCCOCCNc1nc(N2CCN(C(=O)C(CCC(=O)O)n3cc(C(N)CCCCN)nn3)CC2)nc(N2CCN(C(=O)C(CCCCN)n3cc(C(N)CC(N)=O)nn3)CC2)n1 (centres undefined)	/	.	/	/	/	.
COC(=O)C1=C(c2ccc(OC)c(OC)c2)CC2CCC1N2C(=O)NCc1cccc2ccccc12 (centres undefined)	/	.	/	/	/	.
Cc1cccc(-c2oc3ccc(-c4ccc5c(c4)OCO5)cc3c2C=Cc2ccc(N)cc2)c1	/	.	/	/	/	.
Cc1ccccc1C=NNc1ccnc2cc(Cl)ccc12	/	99	/	/	/	98
Cc1ccc(-n2sc3ccccc3c2=O)cc1	.	99.5	.	.	.	99.7
COc1cccc(NC(=O)c2ccc3c(O)c(S(=O)(=O)c4ccccc4)c(=O)[nH]c3c2)c1	.	.	.	.	.	.
COc1cc(C=NNC(=O)c2cc[n+]([O-])cc2)cc(OC)c1OC	/	.	/	/	/	.
COc1cc(/C=N/NC(=O)c2cc[n+]([O-])cc2)cc(OC)c1OC	.	/	.	56	.	/
SMILES	BJeLR lethal	ugtP null kill	PrPC TRFRET	VHR inh abs	3CLpro inhibitor	RN4220 kill
CC(=O)NCCNC(=O)c1ccc(CSc2nc3ccccc3s2)cc1	.	/	.	60	.	/
Cc1ccc(S(=O)(=O)N(C)S(=O)(=O)c2ccc(C)cc2)cc1	.	.	.	/	/	.
COc1ccc(-c2sc3ccccc3c2-c2ccc(O)cc2)cc1	/	/	.	/	/	/
CCOC(=O)CCCCCC(=O)Nc1ccc2c(c1)CC(=O)N(C(C)CO)CC(C)C(CN(C)C(=O)Nc1ccc3c(c1)OCO3)O2 (centres undefined)	/	.	/	/	/	.
CCc1ccc(CNC(=O)Cc2ccc(NC(=O)C3=C(C)OCCS3)cc2)cc1	53	/	.	51	.	/
OC(c1cc(-c2ccc(Cl)cc2)nc2ccccc12)C1CCCCN1 (centres undefined)	126	/	.	.	.	/
CCCCOC(=O)C[N+](C)(C)CCOC1CC2CCC1(C)C2(C)C (centres undefined)	.	89	.	.	.	.
O=C(Oc1c(Cl)cc(Cl)c2cccnc12)c1ccco1	.	98	.	.	.	99
CCn1cc(C(=O)O)c(=O)c2cc(F)c(N3CCNCC3)nc21	/	97	.	/	/	98
NS(=O)(=O)c1ccc(NC(=O)c2cc(-c3cccs3)nc3ccccc23)cc1	63	/	.	.	.	/
COc1ccc(/C=C/C2=CCN(C)CC2)cc1	.	.	.	.	.	.
Cc1nc2ccccn2c1C(O)=C1C(=O)C(=O)N(CCN(C)C)C1c1cccnc1 (centres undefined)	/	.	/	/	/	.
Cc1ccccc1-[n+]1c(-c2ccccc2)cc(-c2ccccc2)cc1-c1ccccc1	.	101	.	/	/	100
Cc1cccc(C(=O)CC(=O)c2cc(Cl)ccc2O)c1	.	100	/	.	.	100
O=C(c1ccco1)N1CCN(C(=O)c2oc(=O)c3ccccc3c2-c2ccccc2)CC1	.	.	.	.	.	.
Cc1ccc(C(C)(C)C)cc1S(=O)(=O)Nc1nc2ccccc2nc1Cl	.	.	27	.	.	.
CCOC1OC(C(=O)NC2CC2)=CC(C2CCCCC2)C1CCCO (centres undefined)	/	.	/	/	/	.
O=C(Nc1nnc(C2CC2)s1)c1cc([N+](=O)[O-])ccc1N1CCCCC1	.	.	.	.	.	89
O=C(O)CC(C(=O)O)N1C(=O)/C(=C/C=C/c2ccco2)SC1=S (centres undefined)	.	.	.	54.3	.	.
CC(=O)c1ccc(N2CCN(C(=O)c3cccc(Oc4ccccc4)c3)CC2)cc1	.	87	.	.	.	.
CCCCCC(=O)Nc1cccc(C2=NOC3(C2)CC(C(N)=O)N(C(=O)c2ccc(OC)cc2)C3)c1 (centres undefined)	/	.	/	/	/	.
Oc1c(I)cc(I)c2cccnc12	.	95.8	.	.	.	95.5
COc1cc(C(=O)NS(=O)(=O)c2ccccc2C)ccc1Cc1cn(C)c2ccc(NC(=O)OC3CCCC3)cc12	.	/	/	.	15	/
CCN(CC)CCOC(=O)c1ccc(NC(=O)C2(c3ccccc3)CCCC2)cc1	.	.	.	54	.	.
NC(=O)C1CC2(CC(c3cccc(NC(=O)COc4ccc(Cl)cc4)c3)=NO2)CN1C(=O)c1ccccc1 (centres undefined)	/	.	/	/	/	.
SMILES	BJeLR lethal	ugtP null kill	PrPC TRFRET	VHR inh abs	3CLpro inhibitor	RN4220 kill
CC(C)(C)C1COC(=O)C(Cc2ccc(F)cc2)CC=CCC(CC(=O)NCCO)C(=O)N1 (centres undefined)	/	.	/	/	/	.
Brc1ccc(-n2cnc(-c3ccccc3)c2)cc1	.	.	.	57	.	.
CSc1nsc2nc(=O)c(/C=C3\C(C)=Nc4ccc(C)cc43)c(N)n12	.	.	.	.	.	.
CCOc1ccc2nc(SCc3ccc(OC)cc3)sc2c1	.	90	.	.	.	.
O=[N+]([O-])c1ccc(O)c(-c2cc(C(F)(F)F)nc(-c3ccccc3)n2)c1	68	99	.	.	.	100
Cc1ccc(C(=O)c2c3ccc(C(F)(F)F)cc3[n+]([O-])n2CCCC(N)=O)cc1	.	.	.	/	/	.
O=C1C=C(c2cccc(Cl)c2O)CC(c2ccc(Cl)cc2)C1 (centres undefined)	/	.	/	/	/	.
